Consider 28 molecules from PubChem BioAssay (NCATS).

Several values for one entry are separate records, joined by “and”; a condition that tells them apart may be missing. Equal values may be shown once. Inconclusive results are not listed. Values without a mark were called inactive. Activity calls are given as the source filed them. Unless noted, the call rests on the fitted dose curve; in most records, active means well fitted curve in the direction sought with a large enough effect; inconclusive means small, poorly fitted or top-dose-only effect, or another doubt; inactive means no such curve, though single readings can be large; an effect the other way counts as inactive or inconclusive. Where a SMILES comes first, the peptide text is derived from it.

Experiment [1] can be described thus: Primary qHTS for small molecule stabilizers of the endoplasmic reticulum resident proteome: Secreted ER Calcium Modulated Protein (SERCaMP) assay (AID 1508630). Further: on the % scale 0 is the no-effect control and ±100 the full control effect. The method, boiled down: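 GLuc-SERCaMP-expressing SH-SY5Y cells, pretreated 16 h with compound, are challenged with thapsigargin to empty ER calcium stores; after 4 h, coelenterazine is added directly to the medium and luminescence is imaged.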
(In general: qHTS replaces the single test concentration by a dilution series.)

A short description of experiment [2]: A High-Content qHTS Against Drug Library for the Identification of Small Molecules that Inhibit DYT1 Early Onset Primary Dystonia-Associated Cell Pathology (AID 1645839; calls by dose curve; further: potency means the concentration at half of the fitted maximal effect; on % pathology change, negative = correction: series mostly up to about 46 µM). The procedure, abridged: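 Readout: %pathology, the punctate EGFP-TorsinA distribution from imaging, as the primary channel and cell count as the toxicity counterscreen. HEK293 Flp-In cells expressing delE TorsinA were induced with tetracycline and treated with compound for 48 h.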

Experiment [3] addresses Cytochrome P450 2D6 (Homo sapiens) (UniProt P10635). In words: Cytochrome P450 family 2 subfamily D member 6 (CYP2D6) small molecule antagonists: luciferase biochemical (cell-free) qHTS assay (AID 1645840; active means well fitted curve in the direction sought with a large enough effect in the repeat runs; an effect the other way counts as inactive or inconclusive; further: nearly all actives have a fitted effect of over 55% in size; further: potency means the concentration at half of the fitted maximal effect; on activity change, negative = inhibition: series mostly up to about 57 µM; on the % scale 0 is the no-effect control and ±100 the full control effect). The method, boiled down:
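P450-Glo luminescent screen: recombinant CYP2D6 enzyme–proluciferin substrate mix preincubated with compound 10 min at room temperature, then NADPH regeneration added for 1 h at room temperature. Detection reagent added for 20 min; luciferin light read as relative luminescence units.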

Experiment [4] concerns the target Cytochrome P450 2C9 (Homo sapiens) (UniProt P11712). Briefly: Cytochrome P450 family 2 subfamily C member 9 (CYP2C9) small molecule antagonists: luciferase biochemical (cell-free) qHTS assay (AID 1645842; active means well fitted curve in the direction sought with a large enough effect in the repeat runs; an effect the other way counts as inactive or inconclusive; further: nearly all actives have a fitted effect of over 55% in size; further: potency means the concentration at half of the fitted maximal effect; on activity change, negative = inhibition: series mostly up to about 57 µM; on the % scale 0 is the no-effect control and ±100 the full control effect). The method, boiled down:
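Luminescence, after 20 min with luciferin detection reagent, reflected CYP2C9 turnover during a 1 h NADPH-driven reaction at 37C. Enzyme-substrate mix contained 0.4% bovine serum albumin and was preincubated with compound 10 min at room temperature.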

A short description of experiment [5]: Primary qHTS for inhibitors of nuclear receptor binding SET domain protein 2 (NSD2) in an isogenic RCH-ACV NSD2 p.E1099K mutant (9B) (AID 1645876). Further: nearly all actives have a fitted effect of over 70% in size. Further: potency means the concentration at half of the fitted maximal effect. On activity change, negative = viability loss: on the % scale 0 is the no-effect control and ±100 the full control effect.
A short description of experiment [6]: Primary qHTS for inhibitors of nuclear receptor binding SET domain protein 2 (NSD2) in an RCH-ACV wild type WT cells (2C) (AID 1645877). Further: nearly all actives have a fitted effect of over 70% in size. Further: potency means the concentration at half of the fitted maximal effect.

Cytochrome P450 2C9 (Homo sapiens), sequence (P11712 whole entry, looked up): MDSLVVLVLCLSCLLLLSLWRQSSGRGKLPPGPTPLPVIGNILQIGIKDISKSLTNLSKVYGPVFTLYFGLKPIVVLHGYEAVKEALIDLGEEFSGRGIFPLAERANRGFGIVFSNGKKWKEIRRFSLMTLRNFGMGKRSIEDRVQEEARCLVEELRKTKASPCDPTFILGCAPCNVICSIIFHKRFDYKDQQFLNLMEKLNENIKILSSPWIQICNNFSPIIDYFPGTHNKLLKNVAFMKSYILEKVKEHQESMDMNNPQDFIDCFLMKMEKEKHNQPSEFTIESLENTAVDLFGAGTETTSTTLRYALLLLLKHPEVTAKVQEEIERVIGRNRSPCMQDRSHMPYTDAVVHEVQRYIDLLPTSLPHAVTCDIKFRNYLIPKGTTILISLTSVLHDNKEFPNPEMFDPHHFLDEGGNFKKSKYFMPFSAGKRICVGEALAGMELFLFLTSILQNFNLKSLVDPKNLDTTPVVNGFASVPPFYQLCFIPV
Cytochrome P450 2D6 (Homo sapiens), sequence (P10635 whole entry, looked up): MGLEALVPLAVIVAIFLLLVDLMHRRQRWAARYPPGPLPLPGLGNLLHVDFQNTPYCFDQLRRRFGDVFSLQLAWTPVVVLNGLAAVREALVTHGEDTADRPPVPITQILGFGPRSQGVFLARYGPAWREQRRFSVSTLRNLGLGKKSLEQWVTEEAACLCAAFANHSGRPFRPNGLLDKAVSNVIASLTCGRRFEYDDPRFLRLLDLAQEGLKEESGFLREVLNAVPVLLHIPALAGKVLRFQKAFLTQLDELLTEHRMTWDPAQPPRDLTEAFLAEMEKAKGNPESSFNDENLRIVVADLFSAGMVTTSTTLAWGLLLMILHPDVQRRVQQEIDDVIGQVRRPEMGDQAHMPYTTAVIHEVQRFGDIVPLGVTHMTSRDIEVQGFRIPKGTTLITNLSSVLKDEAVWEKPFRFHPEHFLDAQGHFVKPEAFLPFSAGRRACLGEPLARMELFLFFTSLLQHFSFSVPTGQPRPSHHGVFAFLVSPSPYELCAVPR

In the case of `OCCCc1ccccc1`, the Potency entry in experiment [1], in experiment [2], in experiment [3], in experiment [4], in experiment [5] and in experiment [6] was “inactive” throughout.

Regarding `CC(C)(C)NCC(O)COc1ccccc1OCC1CCCO1` (stereo not drawn), the Potency result in experiment [1], in experiment [2], in experiment [4], in experiment [5] and in experiment [6] was “inactive” in each case. Besides, the Potency in experiment [3] is 6.17 µM (active).

For `CC(=O)N[C@@H](CO)C(=O)N[C@@H](CC(=O)O)C(=O)N[C@@H](CCCCN)C(=O)N1CCC[C@H]1C(=O)O` (Ac-SDKP-OH), the Potency result in experiment [1], in experiment [2], in experiment [3], in experiment [4], in experiment [5] and in experiment [6] was “inactive” each time.

`Nc1ccc([N+](=O)[O-])c(C(F)(F)F)c1`: the Potency result in experiment [1], in experiment [2], in experiment [3], in experiment [4], in experiment [5] and in experiment [6] was “inactive” throughout.

With `O=C(CCCl)NCCc1ccccc1`, the Potency result in experiment [1], in experiment [2], in experiment [3], in experiment [4], in experiment [5] and in experiment [6] was “inactive” each time.

For `Cc1ccccc1N1CCN(CCc2nnc3n2CCCC3)CC1`, the Potency entry in experiment [1], in experiment [2], in experiment [4], in experiment [5] and in experiment [6] was “inactive” each time. In experiment [3], the Potency is 13.8 µM (active).

`O=C1CC2(CCCC2)CC(=O)N1CCNCC1COc2ccccc2O1` (stereo not drawn): the Potency entry in experiment [1], in experiment [2], in experiment [4], in experiment [5] and in experiment [6] was “inactive” throughout. Further, in experiment [3], the Potency was 0.49 µM (active).

On to `CC(C)CCCC(C)NCCC(C)C` (stereo not drawn), for which the Potency entry in experiment [1], in experiment [2], in experiment [4], in experiment [5] and in experiment [6] was “inactive” in each case. For the same molecule, the Potency in experiment [3] is 0.55 µM (active).

In the case of `NC(=O)C1(N2CCCCC2)CCN(CCCN2c3ccccc3CCc3ccc(Cl)cc32)CC1`, the Potency result in experiment [1] is “inactive”. Besides, the Potency was 3.98 µM (active) in experiment [2]; 2.45 µM (active) in experiment [3]; 4.9 µM (active) in experiment [4]; 9.44 µM (active) in experiment [5]; 8.41 µM (active) in experiment [6].

Consider `O=C1[C@@H]2[C@H]3CC[C@H](C3)[C@@H]2C(=O)N1CCCCN1CCN(c2ncccn2)CC1`, for which the Potency result in experiment [1], in experiment [2], in experiment [4], in experiment [5] and in experiment [6] was “inactive” in each case. For the same molecule, the Potency in experiment [3] was 15.5 µM (active).

Consider `C=C(C)C(=O)OCC(O)CO` (stereo not drawn), for which the Potency entry in experiment [1], in experiment [2], in experiment [3], in experiment [4], in experiment [5] and in experiment [6] was “inactive” in each case.

For the molecule `CCCCC(O)/C=C(C)/C=C/C=C/C(=O)N1CCCC1=O` (stereo not drawn), the Potency result in experiment [1], in experiment [2], in experiment [3], in experiment [4], in experiment [5] and in experiment [6] was “inactive” each time.

As to `NS(=O)(=O)c1ccc(N2CCCCS2(=O)=O)cc1`, the Potency result in experiment [1], in experiment [2], in experiment [3], in experiment [4], in experiment [5] and in experiment [6] was “inactive” throughout.

On to `CCOc1ccc(NS(=O)(=O)c2ccc(N)cc2)nn1`, for which the Potency entry in experiment [1], in experiment [2], in experiment [3], in experiment [4], in experiment [5] and in experiment [6] was “inactive” throughout.

Regarding `Cc1ccccc1C(=O)N1CC/C(=N\OS(=O)(=O)O)c2ccc(Cl)cc21`, the Potency entry in experiment [1], in experiment [2], in experiment [3], in experiment [5] and in experiment [6] was “inactive” each time. Also, the Potency in experiment [4] is 8.71 µM (active).

As to `C[C@H]1C[C@H]2[C@@H]3CCC4=CC(=O)C=C[C@]4(C)[C@H]3C(=O)C[C@]2(C)[C@@]1(O)C(=O)CO`, the Potency entry in experiment [1], in experiment [2], in experiment [3], in experiment [5] and in experiment [6] was “inactive” each time. Moreover, the Potency in experiment [4] was 15.1 µM (active).

As for `Cc1ncc(CO)c(CO)c1O`, the Potency entry in experiment [1], in experiment [2], in experiment [3], in experiment [4], in experiment [5] and in experiment [6] was “inactive” throughout.

As for `O=C(O)CCCC[P+](c1ccccc1)(c1ccccc1)c1ccccc1`, the Potency entry in experiment [1], in experiment [2], in experiment [3], in experiment [4], in experiment [5] and in experiment [6] was “inactive” each time.

On to `O=c1[nH]c(=O)n([C@H]2O[C@H](CO)[C@@H](O)[C@@H]2O)cc1/C=C\Br`, for which the Potency entry in experiment [1], in experiment [2], in experiment [3], in experiment [4], in experiment [5] and in experiment [6] was “inactive” throughout.

On to `C[C@H](CN1CCCC1)C(=O)c1ccc(C(F)(F)F)cc1`, for which the Potency result in experiment [1], in experiment [2] and in experiment [4] was “inactive” each time. The results for the Potency in experiment [3], in experiment [5] and in experiment [6] were 2.19 µM (active), 11.9 µM (active) and 6.68 µM (active), respectively.

Regarding `OC1(c2ccc(Cl)c(C(F)(F)F)c2)CCN(CCCC(c2ccc(F)cc2)c2ccc(F)cc2)CC1`, the Potency entry in experiment [1] was “inactive”. For the same molecule, the Potency in experiment [2] is 4.47 µM (active); in experiment [3], 1.23 µM (active); in experiment [4], 15.5 µM (active); in experiment [5], 4.22 µM (active) and 3.25 µM (active); in experiment [6] it was 4.73 µM (active) and 4.59 µM (active).

As for `CC1CN(c2cc3c(cc2F)c(=O)c(C(=O)O)cn3-c2ccc(F)cc2F)CCN1` (stereo not drawn), the activity change, negative = inhibition is -17% [at 3.88 µM] in experiment [1], -0.861% [at 4.83 µM] in experiment [3] and 17.6% [at 4.83 µM] in experiment [4]. Moreover, the % pathology change, negative = correction in experiment [2] is -2.29% [at 4.63 µM]. Also, the activity change, negative = viability loss in experiment [5] is 4.46% [at 4.96 µM]. In addition, the activity change, negative = cell killing in experiment [6] is -0.258% [at 4.96 µM].

With `Cc1c(F)cc2c(=O)c(C(=O)O)cn3c2c1CCC3C` (stereo not drawn), the Potency result in experiment [1], in experiment [2], in experiment [3], in experiment [4], in experiment [5] and in experiment [6] was “inactive” each time.

`C#CC(C)(CC)OC(=O)c1ccccc1C(=O)O` (stereo not drawn): the Potency entry in experiment [1], in experiment [2], in experiment [3], in experiment [4], in experiment [5] and in experiment [6] was “inactive” each time.

Take `CCCCN(CCCC)C(C(N)=O)c1ccc(OC)cc1` (stereo not drawn): the Potency result in experiment [1], in experiment [2], in experiment [4], in experiment [5] and in experiment [6] was “inactive” in each case. The Potency in experiment [3] is 0.776 µM (active).

Consider `CCN(CC)CCN`, for which the Potency result in experiment [1], in experiment [2], in experiment [3], in experiment [4], in experiment [5] and in experiment [6] was “inactive” each time.

On to `C[C@@H]1C[C@H]2[C@@H]3CCC4=CC(=O)C=C[C@]4(C)[C@@]3(F)[C@@H](O)C[C@]2(C)[C@@]1(O)C(=O)COC(=O)c1ccncc1`, for which the Potency result in experiment [1], in experiment [2], in experiment [5] and in experiment [6] was “inactive” each time. In addition, the Potency in experiment [3] was 1.23 µM (active); in experiment [4], 2.45 µM (active).

Take `CC(C)OP(=O)(CP(=O)(OC(C)C)OC(C)C)OC(C)C`: the Potency result in experiment [1], in experiment [2], in experiment [3], in experiment [4], in experiment [5] and in experiment [6] was “inactive” throughout.
